Assay results reported in PubChem BioAssay AID2553 (Johns Hopkins Ion Channel Center, 2010).
Out of some 310,000 compounds screened, about 3,300 (1.1%) were called active.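 The calls were made as follows: active = B-score under library mean minus 3 SD, initial fluorescence not abnormally high, positive integrated signal ratio; inactive = the rest.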 The sample as a whole holds a higher share of actives than the screen did.

target: Short transient receptor potential channel 6 (Mus musculus) (UniProt Q61143); test: mouse TRPC6 channel inhibitors, primary screen, cell-based, HEK293, membrane potential dye (AID 2553); conditions: ACh-evoked depolarization, at 10 µM; stronger effect = lower value;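 as to B-score: B-score derived from integrated fluorescence ratio over the kinetic read; more negative B-score means stronger inhibition of depolarization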
Sequence (Q61143 whole entry, looked up): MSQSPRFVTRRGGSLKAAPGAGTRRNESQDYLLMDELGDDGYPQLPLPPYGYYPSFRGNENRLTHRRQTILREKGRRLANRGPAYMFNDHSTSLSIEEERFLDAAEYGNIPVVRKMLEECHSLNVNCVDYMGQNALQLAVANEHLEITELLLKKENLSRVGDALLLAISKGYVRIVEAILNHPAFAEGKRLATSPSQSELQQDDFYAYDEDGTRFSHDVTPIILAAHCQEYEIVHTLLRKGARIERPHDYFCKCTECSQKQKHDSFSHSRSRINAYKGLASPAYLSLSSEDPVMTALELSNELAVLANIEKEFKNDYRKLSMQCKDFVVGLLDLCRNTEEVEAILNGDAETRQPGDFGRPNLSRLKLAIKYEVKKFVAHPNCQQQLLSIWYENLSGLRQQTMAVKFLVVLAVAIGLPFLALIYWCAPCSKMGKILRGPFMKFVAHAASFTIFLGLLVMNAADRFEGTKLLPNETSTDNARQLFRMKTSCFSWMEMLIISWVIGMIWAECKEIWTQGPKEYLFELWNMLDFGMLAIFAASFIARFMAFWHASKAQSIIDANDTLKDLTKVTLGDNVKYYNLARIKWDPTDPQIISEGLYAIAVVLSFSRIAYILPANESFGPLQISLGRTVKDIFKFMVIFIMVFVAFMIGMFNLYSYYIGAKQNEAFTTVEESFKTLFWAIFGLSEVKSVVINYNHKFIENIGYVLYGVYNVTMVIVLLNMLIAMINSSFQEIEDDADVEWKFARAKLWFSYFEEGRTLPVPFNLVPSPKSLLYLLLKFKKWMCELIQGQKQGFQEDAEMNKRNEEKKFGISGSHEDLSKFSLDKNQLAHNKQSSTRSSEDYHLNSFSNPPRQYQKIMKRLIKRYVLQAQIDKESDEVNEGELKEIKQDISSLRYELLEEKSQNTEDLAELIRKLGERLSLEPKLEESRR

Row | Structure (SMILES) | B-score
1 | O=S(=O)(Cc1nnnn1-c1ccccc1)c1ccccc1 | inactive
2 | Cc1ccccc1N1CCN(S(=O)(=O)c2ccc3ccccc3c2)CC1 | inactive
3 | Cn1c(=O)n(C)c2cc(C(=O)Nc3ccc(Br)cc3)ccc21 | inactive
4 | CCOc1ccccc1NC(=S)N1CCN(c2cccc(C)c2C)CC1 | inactive
5 | CCc1ccc(N(C(=O)c2csnn2)C(C(=O)NC2CCCCC2)c2cccnc2)cc1 (configuration not stated) | inactive
6 | CC(C)(C)NCc1cc(Br)ccc1OC1CCCC1 | -6.86 (active)
7 | O=C(CSc1nnc(SCc2ccc(Cl)cc2)s1)N/N=C/c1ccccc1Cl | inactive
8 | Nc1ccc(C(=O)N2CCN(S(=O)(=O)c3ccc(Cl)cc3)CC2)cc1[N+](=O)[O-] | -5.95 (active)
9 | CCc1nc(NCCO)c(C#N)c2c1CCCC2 | inactive
10 | Cc1cc(C)c2nc3nc(C)cc(C)c3c(N)c2c1 | -5.04 (active)
11 | COc1ccccc1C1CCN(c2ccc([N+](=O)[O-])cn2)CC1 | inactive
12 | Cc1ccc(-c2cc(C(=O)NC3CCN(Cc4ccccc4)CC3)c3ccccc3n2)cc1 | inactive
13 | O=C(c1cccc(-n2cccc2)c1)N1CCN(S(=O)(=O)c2ccc(F)cc2)CC1 | -5.32 (active)
14 | CC12C(=O)N(c3ccccc3)C(=O)C1C(c1ccccc1)N1CCCN12 (configuration not stated) | inactive
15 | CCOC(=O)N1CCN(C(=O)COc2ccc(Cl)cc2C)CC1 | inactive
16 | COc1ccc(CC(=O)Nc2sc(Cc3ccccc3)c(C)c2C(N)=O)cc1 | -7.08 (active)
17 | CCS(=O)(=O)N1CCC(C(=O)N2CCN(c3ccccc3)CC2)CC1 | inactive
18 | COc1ccc(Cn2c(=O)cc(C)[nH]c2=S)cc1 | inactive
19 | COc1ccc(CCn2c(=N)c(C(=O)NCC3CCCO3)cc3c(=O)n4cccc(C)c4nc32)cc1OC (configuration not stated) | inactive
20 | COc1ccc(-c2cc(C3CCN(c4ncccc4[N+](=O)[O-])CC3)[nH]n2)cc1 | inactive
21 | O=C(CN1CCOCC1)Nc1ccc(NC(=O)CN2CCOCC2)c(Cl)c1 | inactive
22 | O=S(=O)(c1cccc(Cn2nnc(-c3ccc(F)cc3)n2)c1)N1CCOCC1 | -5.77 (active)
23 | COc1cc(NC(=O)CCS(=O)(=O)c2ccc3c(c2)oc(=O)n3C)cc(OC)c1 | inactive

Row | Structure (SMILES) | B-score
24 | CCc1ccccc1NC(=O)CN(c1ccc(OC)cc1OC)S(=O)(=O)c1ccccc1[N+](=O)[O-] | inactive
25 | COc1ccc(CNC(=O)CN2CCC(n3nnc4cc(F)ccc43)CC2)cc1 | inactive
26 | O=C(COC(=O)CC1CC2CCC1C2)NC(=O)NC1CCCC1 (configuration not stated) | inactive
27 | OCCC1CN(Cc2ccc3nsnc3c2)CCN1C1CCCC1 (configuration not stated) | -6.69 (active)
28 | CC(=O)c1ccc(S(=O)(=O)Nc2ccc(C(=O)NCC(c3ccccc3)N(C)C)cc2)cc1 (configuration not stated) | inactive
29 | CCN(CCCNC(=O)c1ccc2c(c1)NC(=O)CN2C)c1cccc(C)c1 | inactive
30 | COc1ccccc1/C=C/CN1CCC(CO)(Cc2ccccc2)CC1 | inactive
31 | COc1nc(N=C(N)N)nc2c(C)cccc12 | inactive
32 | COC(=O)c1ccc(OC(=O)c2cnccn2)cc1 | inactive
33 | COc1cc2c(cc1OC)C(/C=C/c1ccco1)=NCC2 | -5.37 (active)
34 | O=C(NNS(=O)(=O)c1ccccc1)c1cnn(-c2ccc(Cl)cc2)c1C(F)(F)F | inactive
35 | CCN(CC)CCCNC(=O)COc1ccc2oc3c(c2c1)CCCC3 | inactive
36 | CC(=O)NS(=O)(=O)c1ccc(N/C(N)=N/c2nc(C)cc(C)n2)cc1 | inactive
37 | Cc1c(C(=O)c2cccc([N+](=O)[O-])c2)c2ccccn2c1CCC#N | inactive
38 | O=C(CN1CCCCCC1)NCCN1C(=O)S/C(=C\c2ccccc2Cl)C1=O | -5 (active)
39 | C=C(C)Cn1c(C)cc(C)c(S(=O)(=O)c2ccccc2C)c1=O | inactive
40 | CC1=NN(c2ccccc2)C(=O)C1C(=O)c1ccc([N+](=O)[O-])cc1 (configuration not stated) | inactive
41 | Cn1c(=O)n(C)c2cc(S(=O)(=O)Nc3ccc(F)cc3)ccc21 | inactive
42 | CCN(CC)C(=O)CSc1ncnc2c1cnn2-c1ccccc1 | inactive
43 | O=C(CN1CCCCCC1)N1c2ccccc2Sc2ccc(C(F)(F)F)cc21 | -5.15 (active)
44 | CC(C)C(=O)N1CC(=O)Nc2ccc(F)cc2C1c1ccc(F)cc1 (configuration not stated) | inactive
45 | CCC(C(=O)OCCN(CC)CC)c1ccccc1 (configuration not stated) | inactive
46 | O=C(N/N=C\C1CC=CCC1)c1ccc(Br)o1 (configuration not stated) | inactive

Row | Structure (SMILES) | B-score
47 | O=S(=O)(c1ccc(Br)c2ccccc12)N1CCOCC1 | inactive
48 | CC(=O)NS(=O)(=O)c1ccc2c(c1)Cc1cc(S(=O)(=O)NC(C)=O)ccc1-2 | inactive
49 | CCOc1nc(NCCN2CCOCC2)nc(Nc2ccc(C)cc2)n1 | -5.49 (active)
50 | O=C(CN1CCN(Cc2ccccc2)CC1)NC(c1ccccc1)c1ccccc1 | inactive
51 | COc1ccc(C(=O)C2CCCN(Cc3cccn3-c3ccccn3)C2)c(C)c1 (configuration not stated) | -12.5 (active)
52 | CN(Cc1cccc2ncccc12)C(=O)CC1C(=O)NCCN1Cc1ccc(F)cc1 (configuration not stated) | inactive
53 | CC1CCN(c2ccc([N+](=O)[O-])c(SCCO)c2)CC1 | inactive
54 | CCc1c(O)nc(SCC(=O)Nc2ccccc2)n(C(C)CC)c1=O (configuration not stated) | inactive
55 | O=C(c1ccc(CS(=O)(=O)c2ccccc2)o1)N1CCN(c2ccccc2)CC1 | inactive
56 | Cc1ccc(S(=O)(=O)C2(S(=O)(=O)c3ccc(C)cc3)CCCC2)cc1 | inactive
57 | CS(=O)(=O)N(CC(O)Cn1c2ccccc2c2ccccc21)c1cccc2ccccc12 (configuration not stated) | inactive
58 | CCOc1ccc(NC(=O)CSc2nncn2C)cc1 | inactive
59 | CC1CCC(NS(=O)(=O)c2ccc3c(c2)CC(=O)N3)CC1 (configuration not stated) | inactive
60 | O=C(C1CCN(S(=O)(=O)Cc2ccccc2)CC1)N1CCCc2ccccc21 | -5.01 (active)
61 | O=C(CN(C(=O)CCC(=O)Nc1nccs1)c1ccc(F)cc1)NCc1ccc2c(c1)OCO2 | inactive
62 | Clc1ccc(C2=CSC3=Nc4cccc5cccc(c45)N23)cc1 | inactive
63 | Cc1ccc(S(=O)(=O)N2CCN(c3ccccc3)CC2)cc1C | inactive
64 | COc1ccc2[nH]cc(CCN3C(=O)c4ccc(C(=O)O)cc4C3=O)c2c1 | inactive
65 | COc1ccc(NC(=O)CSc2nnc(-c3ccccc3F)n2C2CC2)cc1S(N)(=O)=O | inactive
66 | CCCC(=O)Nc1ccc(Cl)c(NC(=O)c2ccc(Br)o2)c1 | inactive
67 | Cc1cc(-n2cnc(-c3cn(C)nc3C)n2)no1 | inactive
